Assay results: PubChem BioAssay (EPA / NIEHS)
The source made the active and inactive calls. How the source made its calls: active means hit-call score of the fitted dose curve at least 0.9, where 1 is the maximum; inactive means score below 0.9.

Legend:
[1] = read-out: Macrophage colony-stimulating factor (MCSF), CSF1 (gene 1435); test: BSK_hDFCGF_MCSF: BioMAP Diversity Plus: hDFCGF Assay for Macrophage colony-stimulating factor (MCSF) Biomarker Activity (AID 2283060); conditions: primary human foreskin fibroblasts; actives raise or lower the signal
Procedure, shortened: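 fibroblasts (human foreskin, primary), 24 h post-dose; M-CSF by ELISA; bidirectional fit, DMSO = baseline.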

[2] = BSK_hDFCGF_SRB: Viability Assessment in the BioMAP Diversity Plus: hDFCGF Assay (AID 2283061); conditions: primary human foreskin fibroblasts;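 further: cells exposed to compound for 24 h before the read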
Procedure, shortened: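 SRB-based viability read on primary human skin fibroblasts at 24 h: TCA fixation, 0.1% dye, 560 nm. Gain or loss of signal is fitted against the DMSO negative control.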

[3] = read-out: TIMP metallopeptidase inhibitor 1 (TIMP1), TIMP1 (gene 7076); test: BSK_hDFCGF_TIMP1: BioMAP Diversity Plus: hDFCGF Assay for TIMP metallopeptidase inhibitor 1 (TIMP1) Biomarker Activity (AID 2283062); conditions: primary human foreskin fibroblasts; actives raise or lower the signal
Procedure, shortened: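 Bidirectional curve fitting against DMSO baseline yielded this endpoint, based on ELISA detection of TIMP-1 in primary human foreskin fibroblasts exposed to compound for 24 h.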

[4] = read-out: Vascular cell adhesion molecule 1 (VCAM1), VCAM1 (gene 7412); test: BSK_hDFCGF_VCAM1: BioMAP Diversity Plus: hDFCGF Assay for Vascular cell adhesion molecule 1 (VCAM1) Biomarker Activity (AID 2283065); conditions: primary human foreskin fibroblasts; actives raise or lower the signal;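 on AC50: VCAM-1 protein level quantified by ELISA after 24 h chemical exposure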
Procedure, shortened: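 Measured after 24 h chemical treatment of primary human skin fibroblasts, VCAM-1 was detected by ELISA and concentration-response analysed in both directions versus DMSO vehicle.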

[5] = read-out: Plasminogen activator inhibitor-1 (PAI1), SERPINE1 (gene 5054); test: BSK_hDFCGF_PAI1: BioMAP Diversity Plus: hDFCGF Assay for Plasminogen activator inhibitor-1 (PAI1) Biomarker Activity (AID 2283066); conditions: primary human foreskin fibroblasts; actives raise or lower the signal
Procedure, shortened: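 Human foreskin fibroblast primary cells, 24 h chemical exposure; PAI-1 measured by ELISA. Bidirectional fitting relative to DMSO; parallel cultures stained with SRB for total protein to flag overt cytotoxicity.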

[6] = read-out: Intercellular Adhesion Molecule 1 (ICAM1), ICAM1 (gene 3383); test: BSK_KF3CT_ICAM1: BioMAP Diversity Plus: KF3CT Assay for Intercellular Adhesion Molecule 1 (ICAM1) Biomarker Activity (AID 2283067); conditions: primary human keratinocytes with fibroblasts; actives raise or lower the signal
Procedure, shortened: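 Bidirectional curve fitting against a DMSO baseline was applied to ICAM-1 ELISA signal from primary human skin co-cultures harvested 24 h after treatment, with SRB staining of parallel wells for overt cytotoxicity.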

[7] = read-out: Interferon-gamma inducible Protein 10 (IP10), CXCL10 (gene 3627); test: BSK_KF3CT_IP10: BioMAP Diversity Plus: KF3CT Assay for Interferon-gamma inducible Protein 10 (IP10) Biomarker Activity (AID 2283068); conditions: primary human keratinocytes with fibroblasts; actives raise or lower the signal
Procedure, shortened: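 In a primary skin co-culture of keratinocytes and fibroblasts, IP-10 is quantified by ELISA at 24 h after dosing. SRB staining of parallel wells monitors overt toxicity. Curves are fitted both directions against DMSO.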

[8] = BSK_KF3CT_SRB: Viability Assessment in the BioMAP Diversity Plus: KF3CT Assay (AID 2283069); conditions: primary human keratinocytes with fibroblasts;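 further: total protein by sulforhodamine B staining as a cytotoxicity measure; read 24 h after compound addition; fitted for both signal gain and loss against DMSO baseline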
Procedure, shortened: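 Human keratinocyte and foreskin fibroblast co-culture exposed to chemical for 24 h. Total protein measured in parallel cultures by 0.1% sulforhodamine B staining after 10% TCA fixation, read at 560 nm; bidirectional fit relative to DMSO.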

[9] = read-out: Interleukin-1 alpha (IL1a), IL1A (gene 3552); test: BSK_KF3CT_IL1a: BioMAP Diversity Plus: KF3CT Assay for Interleukin-1 alpha (IL1a) Biomarker Activity (AID 2283070); conditions: primary human keratinocytes with fibroblasts; actives raise or lower the signal
Procedure, shortened: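 Primary human keratinocyte plus foreskin fibroblast co-culture, dosed and measured at 24 h in 96-well plates. IL-1a level quantified by ELISA; bidirectional fit relative to DMSO.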

[10] = read-out: TIMP metallopeptidase inhibitor 2 (TIMP2), TIMP2 (gene 7077); test: BSK_KF3CT_TIMP2: BioMAP Diversity Plus: KF3CT Assay for TIMP metallopeptidase inhibitor 2 (TIMP2) Biomarker Activity (AID 2283071); conditions: primary human keratinocytes with fibroblasts; actives raise or lower the signal
Procedure, shortened: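 Co-culture of human primary keratinocytes and foreskin fibroblasts, measured 24 h after chemical dosing. TIMP-2 quantified by ELISA and fitted in both directions relative to DMSO. Cytotoxicity checked in parallel cultures by SRB total-protein staining.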

[11] = read-out: Transforming growth factor beta 1 (TGFb1), TGFB1 (gene 7040); test: BSK_KF3CT_TGFb1: BioMAP Diversity Plus: KF3CT Assay for Transforming growth factor beta 1 (TGFb1) Biomarker Activity (AID 2283072); conditions: primary human keratinocytes with fibroblasts; actives raise or lower the signal
Procedure, shortened: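 Human keratinocyte/foreskin fibroblast co-culture; TGF-b1 measured by ELISA 24 h after dosing, fitted bidirectionally versus DMSO. Cytotoxicity checked in parallel cultures by total protein (SRB staining, 560 nm).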

[12] = read-out: C-C motif chemokine 2 (Homo sapiens) (UniProt P13500); test: BSK_KF3CT_MCP1: BioMAP Diversity Plus: KF3CT Assay for Monocyte Chemoattractant Protein 1 (MCP1/CCL2) Biomarker Activity (AID 2283073); conditions: primary human keratinocytes with fibroblasts; actives raise or lower the signal
Procedure, shortened: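 Biomarker MCP-1 is measured by ELISA in primary human keratinocytes co-cultured with foreskin fibroblasts, 24 h after chemical treatment; DMSO serves as the negative control and activity baseline.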

[13] = read-out: Matrix Metallopeptidase 9 (MMP9), MMP9 (gene 4318); test: BSK_KF3CT_MMP9: BioMAP Diversity Plus: KF3CT Assay for Matrix Metallopeptidase 9 (MMP9) Biomarker Activity (AID 2283074); conditions: primary human keratinocytes with fibroblasts; actives raise or lower the signal;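 on AC50: MMP9 protein level quantified by ELISA in the co-culture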
Procedure, shortened: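 Human keratinocyte and foreskin fibroblast co-culture exposed to chemicals for 24 h; MMP9 biomarker measured by ELISA, bidirectional fitting relative to DMSO; cytotoxicity tracked by SRB total protein staining in parallel cultures.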

[14] = read-out: urokinase plasminogen activator (uPA), PLAU (gene 5328); test: BSK_KF3CT_uPA: BioMAP Diversity Plus: KF3CT Assay for urokinase plasminogen activator (uPA) Biomarker Activity (AID 2283075); conditions: primary human keratinocytes with fibroblasts; actives raise or lower the signal
Procedure, shortened: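 Primary human keratinocyte/foreskin fibroblast co-culture exposed to chemical; uPA measured by ELISA at 24 h. Bidirectional fit versus DMSO, with parallel SRB total-protein staining for cytotoxicity.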

CD40, CD40 (gene 958) = test: BSK_LPS_CD40: BioMAP Diversity Plus: LPS Assay for CD40 Biomarker Activity (AID 2283076); conditions: primary human HUVEC with PBMC; actives raise or lower the signal
Procedure, shortened: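 Using a multiplexed primary human co-culture (umbilical vein endothelium plus PBMC), CD40 was read by ELISA 24 h after dosing, with cytotoxicity tracked by sulforhodamine B staining of parallel cultures and activity fitted bidirectionally versus DMSO.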

[15] = read-out: E-selectin (Homo sapiens) (UniProt P16581); test: BSK_LPS_Eselectin: BioMAP Diversity Plus: LPS Assay for Eselectin Biomarker Activity (AID 2283077); conditions: primary human HUVEC with PBMC; actives raise or lower the signal
Procedure, shortened: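 Dose chemical onto LPS-driven HUVEC/PBMC co-culture; after 24 h, run ELISA for E-selectin; fit up- and down-going responses relative to DMSO control.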

[16] = read-out: Interleukin-8 (IL8), CXCL8 (gene 3576); test: BSK_LPS_IL8: BioMAP Diversity Plus: LPS Assay for Interleukin-8 (IL8) Biomarker Activity (AID 2283078); conditions: primary human HUVEC with PBMC; actives raise or lower the signal
Procedure, shortened: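 In this LPS system, chemical-treated human umbilical vein endothelium/PBMC co-cultures were harvested at 24 h for IL-8 ELISA.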

[17] = BSK_LPS_SRB: Viability Assessment in the BioMAP Diversity Plus: LPS Assay (AID 2283079); conditions: primary human HUVEC with PBMC;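 further: total protein by sulforhodamine B absorbance as a cytotoxicity measure; measured one day after compound addition; fitted in both directions against DMSO so loss or gain of signal counts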
Procedure, shortened: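 Cytotoxicity endpoint in human endothelial–PBMC co-culture: 24 h exposure, then SRB (0.1%) staining, 560 nm read.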

[18] = read-out: Monokine induced gamma interferon (MIG), CXCL9 (gene 4283); test: BSK_hDFCGF_MIG: BioMAP Diversity Plus: hDFCGF Assay for Monokine induced gamma interferon (MIG) Biomarker Activity (AID 2283063); conditions: primary human foreskin fibroblasts; actives raise or lower the signal
Procedure, shortened: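 Endpoint derived by bidirectional fitting relative to DMSO; MIG quantified via ELISA in primary human foreskin fibroblasts harvested 24 h after dosing.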

[19] = read-out: Matrix Metallopeptidase 1 (MMP1), MMP1 (gene 4312); test: BSK_hDFCGF_MMP1: BioMAP Diversity Plus: hDFCGF Assay for Matrix Metallopeptidase 1 (MMP1) Biomarker Activity (AID 2283064); conditions: primary human foreskin fibroblasts; actives raise or lower the signal
Procedure, shortened: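 Primary human foreskin fibroblasts exposed to chemicals for 24 h; MMP1 measured by ELISA. Cytotoxicity tracked by SRB staining in parallel cultures; bidirectional fit relative to DMSO.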

Chain of E-selectin (Homo sapiens) (P16581 whole entry, looked up): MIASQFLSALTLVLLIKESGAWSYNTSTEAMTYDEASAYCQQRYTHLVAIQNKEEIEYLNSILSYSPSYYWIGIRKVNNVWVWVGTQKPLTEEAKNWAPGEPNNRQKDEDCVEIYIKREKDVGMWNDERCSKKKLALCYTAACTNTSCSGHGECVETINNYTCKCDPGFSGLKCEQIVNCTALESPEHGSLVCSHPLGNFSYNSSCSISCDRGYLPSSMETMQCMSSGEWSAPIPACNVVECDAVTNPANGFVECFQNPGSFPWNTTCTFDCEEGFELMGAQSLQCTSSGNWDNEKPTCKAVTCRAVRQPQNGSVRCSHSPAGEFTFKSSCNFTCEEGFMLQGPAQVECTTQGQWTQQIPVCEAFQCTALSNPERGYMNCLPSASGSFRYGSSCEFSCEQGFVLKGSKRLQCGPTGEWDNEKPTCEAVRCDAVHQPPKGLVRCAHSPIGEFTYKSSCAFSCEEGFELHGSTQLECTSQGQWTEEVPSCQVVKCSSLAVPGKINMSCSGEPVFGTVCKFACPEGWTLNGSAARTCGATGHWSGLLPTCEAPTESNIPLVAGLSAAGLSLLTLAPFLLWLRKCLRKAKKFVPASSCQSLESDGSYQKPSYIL

**Q.** Which AC50 [1] does the source give for `Oc1ccc(C(c2ccc(O)cc2)(C(F)(F)F)C(F)(F)F)cc1` here?
**A.** 14.8 µM (active)

**Q.** And the AC50 [2]?
**A.** 13.7 µM (active)

**Q.** And the AC50 [3]?
**A.** 15.8 µM (active)

**Q.** And the AC50 [4]?
**A.** 7.41 µM (active)

**Q.** And the AC50 [5]?
**A.** 12.8 µM (active)

**Q.** What about the AC50 [6] of the same compound?
**A.** 37.7 µM (active)

**Q.** What about the AC50 [7] of the same compound?
**A.** 17.3 µM (active)

**Q.** And the AC50 [8]?
**A.** 24.1 µM (active)

**Q.** And the AC50 [9]?
**A.** 32.1 µM (active)

**Q.** And the AC50 [10]?
**A.** 21.1 µM (active)

**Q.** And the AC50 [11]?
**A.** 23.7 µM (active)

**Q.** What about the AC50 [12] of the same compound?
**A.** 17.7 µM (active)

**Q.** What about the AC50 [13] of the same compound?
**A.** 20 µM (active)

**Q.** What about the AC50 [14] of the same compound?
**A.** 34.2 µM (active)

**Q.** What about the AC50 (CD40, CD40 (gene 958)) of the same compound?
**A.** 18 µM (active)

**Q.** What about the AC50 [15] of the same compound?
**A.** 32.4 µM (active)

**Q.** What about the AC50 [16] of the same compound?
**A.** 32.1 µM (active)

**Q.** And the AC50 [17]?
**A.** 28 µM (active)

**Q.** With `C[C@]12CCC(=O)C=C1CC[C@@H]1[C@@H]2CC[C@]2(C)C(=O)CC[C@@H]12` as the compound, how does the outcome [1] read?
**A.** inactive

**Q.** What about the outcome [2] of the same compound?
**A.** inactive

**Q.** What about the outcome [3] of the same compound?
**A.** inactive

**Q.** And the outcome [18]?
**A.** inactive

**Q.** And the outcome [19]?
**A.** inactive

**Q.** And the outcome [4]?
**A.** inactive

**Q.** And the outcome [5]?
**A.** inactive

**Q.** And the outcome [6]?
**A.** inactive

**Q.** What about the outcome [7] of the same compound?
**A.** inactive

**Q.** What about the outcome [8] of the same compound?
**A.** inactive

**Q.** What about the outcome [9] of the same compound?
**A.** inactive

**Q.** What about the outcome [10] of the same compound?
**A.** inactive

**Q.** What about the outcome [12] of the same compound?
**A.** inactive

**Q.** And the outcome [13]?
**A.** inactive

**Q.** What about the outcome [14] of the same compound?
**A.** inactive

**Q.** What about the outcome (CD40, CD40 (gene 958)) of the same compound?
**A.** inactive

**Q.** What about the outcome [15] of the same compound?
**A.** inactive

**Q.** What about the outcome [16] of the same compound?
**A.** inactive
